Measurements: PubChem BioAssay AID1531 (NMMLSC, 2009)
The campaign covered roughly 290,000 compounds. About 3,300 (1.1%) were called active. This excerpt belongs to a sample that is enriched for actives. Values without a mark were called inactive. Rule as the data show it: active = binding response below about 67% or above about 130%; inconclusive = no clear call, values can overlap the other calls; inactive = in between.

biological target: Mitogen-activated protein kinase kinase kinase 2 (Homo sapiens) (UniProt Q9Y2U5); assay: wildtype MEKK2 PB1-MEK5 interaction, increase or decrease – biochemical, multiplex bead flow cytometry, Alexa488-MEK5, primary screen (AID 1531); settings: Alexa488-MEK5 binding to MEKK2 WT, at 10 µM, actives lie on both sides

Compared with O=C1NC(=O)N(CCc2ccc(F)cc2)C(=O)/C1=C/C=C/c1ccccc1, O=C1NC(=O)N(Cc2ccco2)C(=O)/C1=C\c1cccn1CCOc1ccccc1 is higher in binding response (% of control): 97% for the first, 110% for the second.

Going from CCOP(=S)(OCC)C(O)CCCCCn1c(=O)c(F)cn(C2CCCO2)c1=O (stereo not given) to COC(=O)C1=C(c2cc3ccccc3o2)C[C@@H]2CC[C@H]1N2C(=O)NC1CCCCC1, the binding response (% of control) falls from 106% to 101%.

Compared with c1ccc(CC2CCCCN2)cc1 (stereo not given), c1ccc(CCNC2CCCCCC2)cc1 is lower in binding response (% of control): 107% for the first, 101% for the second.

Going from N#Cc1ccc(Cn2cc(C(=O)c3ccco3)c3ccccc32)cc1 to COC(=O)C1=C(c2cc3ccccc3s2)C[C@@H]2CC[C@H]1N2C(=O)NCc1cccc2ccccc12, the binding response (% of control) falls from 98% to 93%.

Cc1ccc2c(c1)=C/C(=C\c1c(O)[nH]c(=O)[nH]c1=O)C(=O)N=2 and COc1ccc(-n2c(O)c(C(C)=Nc3ccc4c(c3)CCC4)c(=O)[nH]c2=O)cc1 are the same in binding response (% of control): 99% for the first, 99% for the second.

Compared with COC(=O)N1C(c2ccccc2)C1c1ccccc1 (stereo not given), CN(C)S(=O)(=O)c1cc(C(=O)N2CCC(C(=O)O)(c3ccccc3)CC2)ccc1Cl is higher in binding response (% of control): 101% for the first, 106% for the second.

O=C(O)COc1ccccc1/C=C1\C(=O)NC(=O)N(CCC2=CCCCC2)C1=O was tested, and the binding response (% of control) was -4% (active).
In the case of CCCCCCCCCCCCn1ccc(=N)cc1, the binding response (% of control) is reported as 173% (active).
CNCC(O)c1cc(F)c(OCc2ccccc2)c(OCc2ccccc2)c1F (stereo not given) was tested, and the binding response (% of control) was 141% (active).
